Test results from PubChem BioAssay (NCI).
This is part of a sample that, as a whole, favours compounds with a hit. Of some 83,000 tested, about 20% had one in any assay.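 Cell lines were cultured in 96-well plates, exposed to a single compound concentration, and assessed for percent growth 48 hours later.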 Values without a mark were called inactive. Activity calls are given as the source filed them. How the source made its calls: active means growth percent below 10; inactive means the rest.

What was measured:
Assay in all cases: NCI-60 one-dose screen, 48 h (100 = growth as untreated, 0 = no growth, -100 = all killed)
Details in all cases: 10 µM unless noted
NCI-H226 lung = test system: NCI-H226 lung
NCI-H322M lung = test system: NCI-H322M lung
HOP-62 NSCLC = test system: HOP-62 NSCLC
NCI-H460 lung = test system: NCI-H460 lung
HOP-92 NSCLC = test system: HOP-92 NSCLC
NCI-H522 lung = test system: NCI-H522 lung
A549/ATCC NSCLC = test system: A549/ATCC NSCLC
786-0 renal = test system: 786-0 renal
COLO 205 colon = test system: COLO 205 colon
DU-145 prostate = test system: DU-145 prostate

Compound | growth (NCI-H226 lung) | growth (NCI-H322M lung) | growth (HOP-62 NSCLC) | growth (NCI-H460 lung) | growth (HOP-92 NSCLC) | growth (NCI-H522 lung) | growth (A549/ATCC NSCLC) | growth (786-0 renal) | growth (COLO 205 colon) | growth (DU-145 prostate)
COc1cccc(OC)c1-c1nnn(C)c1C(=S)N1CCN(c2ccc([N+](=O)[O-])cc2Cl)CC1 | 88.6% | 82.6% | 106% | 101% | 80.3% | 93.6% | 92.9% | 92.1% | 107% | 100%
COc1cc(-c2nc3ccc(-c4nnc(SCC(=O)Nc5ccc(C(C)=O)cc5)o4)cc3[nH]2)cc(OC)c1OC | 105% | 99.5% | 98.7% | 103% | 92.5% | 99.5% | 99.9% | 106% | 110% | 115%
O=C1NC(=C(Cl)Cl)/C(=N/S(=O)(=O)N2CCCCC2CC2(C(F)(F)F)N=N2)N1 (stereo not given) | 89.7% | 97.9% | 96% | 84.6% | -51.6% (active) | -59.3% (active) | 111% | -24.7% (active) | -17.5% (active) | 74%
O=C(CCN1C(=O)/C(=C/c2ccccc2F)SC1=S)N1CCOCC1 | 105% | 80.5% | 117% | 90.7% | 133% | 41.4% | 102% | 77.4% | 108% | 57.5%
Cc1ccc2c(n1)C(=O)C(Cl)=C(Nc1cccc(C(C)C)c1)C2=O | 35.4% | 85% | 89.1% | 78.8% | 110% | 23.4% | 29.9% | 68.4% | 112% | 22.5%
O=C(CN1C(=O)/C(=C/c2ccccc2)SC1=S)N1CCOCC1 | 105% | 91.9% | 97% | 105% | 102% | 68.2% | 97.4% | 92.3% | 116% | 103%
CCCC(=O)NC(c1ccc2c(c1)OC(F)(F)O2)c1cc(C)c2cccnc2c1O (stereo not given) | 10.8% | 34.2% | 15.9% | -4.44% (active) | 33.5% | 18.2% | 16.5% | 0.74% (active) | 21.1% | 26%
COc1cc(-c2ccc3ncnc(NC(C)c4ccccc4)c3c2)cnc1OC (stereo not given) | 52.8% | 15.4% | 44.4% | 64.5% | 20.1% | 40.9% | 41.9% | 44.2% | 72.9% | 37.2%
CN1CCN(Cc2ccc(NC(=O)c3cncc(C#Cc4cnc5[nH]ncc5c4)c3)cc2C(F)(F)F)CC1 | 20.4% | 45.8% | 50.8% | 11.1% | -12.2% (active) | 50.9% | 34.3% | 45.7% | 21.1% | 32.8%
CS(=O)(=O)Nc1ccc(-c2nn(-c3ccc(S(C)(=O)=O)cc3)cc2/C=C/C(=O)c2ccc(NC(=O)CO[N+](=O)[O-])cc2)cc1 | 89.3% | 102% | 100% | 110% | 103% | 99.1% | 101% | 102% | 114% | 116%
CN1CCN(Cc2ccc(NC(=O)c3cncc(C#Cc4cnc5ccc(N6CCSCC6)nn45)c3)cc2C(F)(F)F)CC1 | -24.7% (active) | -23.9% (active) | -31.1% (active) | -46.6% (active) | -48.6% (active) | -75.4% (active) | -24.5% (active) | -77.7% (active) | -87.9% (active) | -83.2% (active)
O=c1[nH]c2ccc(Cl)cc2cc1CSc1ccccc1Nc1nccc(-c2ccc(Cl)cc2)n1 | 115% | 101% | 101% | 95.3% | 87.6% | 97.3% | 86.4% | 93.6% | 116% | 94.5%
COc1ccc(/C=C/C(=O)c2ccc(NC(=O)CSc3nnc(-c4ccc5nc(-c6ccc(Cl)cc6)[nH]c5c4)o3)cc2)cc1 | 87.6% | 103% | 103% | 102% | 102% | 79.1% | 105% | 99.6% | 118% | 108%
C#Cc1nc(C2=C(C)/C(=N/OCc3ccccc3)CC2)cs1 | 48.4% | 92.6% | 55.6% | 39.6% | -79.2% (active) | -56.9% (active) | 84.5% | -95.7% (active) | 83.5% | 88.5%
CN(C)CCCNc1c2ccc(Cl)cc2nc2c1oc1ccc(Cl)cc12 | 25.7% | 2.57% (active) | 47.7% | -31.2% (active) | 21.8% | 16.7% | -38.4% (active) | -85.3% (active) | 34.2% | -48.8% (active)
Clc1ccc(Cc2nnc3sc(-c4cccnc4)nn23)cc1 | 93% | 87.8% | 107% | 103% | 91.9% | 89.5% | 98.2% | 92.6% | 115% | 101%
COc1ccc(-c2cc(C(=O)N=Nc3c(O)[nH]c4ccccc34)c3ccccc3n2)cc1OC | 86.2% | 89.7% | 93.2% | 99% | 89.5% | 90.2% | 95.7% | 104% | 98.3% | 104%
O=C1/C(=C/C2=Cc3ccccc3OC2)SC(=S)N1c1ccc(F)cc1 | 103% | 97.2% | 101% | 105% | 99.2% | 90.4% | 101% | 96.3% | 107% | 104%
CSCCC(C(=O)O)N1C(=O)/C(=C/c2ccc(O)c(O)c2)SC1=S (stereo not given) | 107% | 91.8% | 100% | 109% | 108% | 102% | 108% | 94.4% | 123% | 108%
N#Cc1c(-c2ccc(Cl)cc2)nc(SCc2ccc(F)cc2)nc1N1CCNCC1 | 101% | 76.7% | 80.8% | -70.2% (active) | 6.64% (active) | 94.1% | 60.2% | 62.5% | -27.2% (active) | 61%
CC(=O)Oc1ccccc1C(=O)Nc1cc(C(C)C)ccc1C | 9.84% (active) | 11.7% | 19.6% | 9.6% (active) | -19.5% (active) | 4.56% (active) | 13.1% | 25.6% | 92.7% | 23.1%
Cc1ccc(/C=C/c2nn3c(-c4ccco4)nnc3s2)cc1C | 106% | 97.1% | 100% | 104% | 93.9% | 104% | 94% | 100% | 126% | 103%
O=C(c1ccc(O)cc1)C1[C@H](c2ccc(Cl)cc2)[C@@H](c2ccccc2)NC12C(=O)Nc1ccc(Cl)cc12 (stereo not given in full) | 42.3% | 61.2% | 64.6% | 20.6% | 35.2% | 71.7% | 33.5% | 52.3% | 61% | 52.4%
CCOC(=O)c1c(Nc2ccccc2)nn2c(N)c(C#N)c(-c3ccc(Cl)cc3)nc12 | 42.1% | 77.4% | 53.9% | 12.1% | 43.2% | 72.3% | 46% | 38.7% | 69.4% | 62%
NS(=O)(=O)c1ccc(Nc2nc(SCC(=O)c3ccc(Cl)cc3)nc3ccccc23)cc1 | 87.1% | 86.5% | 95.3% | 97.1% | 84.4% | 88% | 97.1% | 96% | 107% | 97.1%
O=C(CCN1C(=O)/C(=C/c2ccccc2)SC1=S)N1CCOCC1 | 104% | 87.2% | 114% | 99.3% | 94.6% | 58.3% | 101% | 82.6% | 119% | 77.3%
Nc1nc(N)c2c(n1)NC(c1ccc(C(F)(F)F)cc1)CC(c1ccc(Nc3nc(NCCO)nc(Nc4ccc(Cl)cc4)n3)cc1)=N2 (stereo not given) | -40.7% (active) | -61% (active) | 71.7% | -69% (active) | -65.6% (active) | -80.1% (active) | -66.2% (active) | -90.2% (active) | 5.02% (active) | -93.1% (active)
